4 compounds from PubChem BioAssay can be followed below.

The inhibition is the drop in the measured response relative to a control, in per cent. By viability is commonly meant a read-out of living cells in per cent, often relative to untreated cells.

The nature of test [1]: blockers of polyQ-driven CASP3 activation – cell-based (AID 1583). The following applies: polyglutamine-induced caspase-3 activation, cell assay; stronger effect = higher value;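 tested at 10 µM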.
Test [2] can be described thus: yeast 75Q aggregation reduction – 75Q-TubU reporter (AID 1593). The following applies: Yeast 75Q polyglutamine aggregation reporter.
Test [3] is described as follows: restoration of touch response, mutant HTT neurons – whole organism, C. elegans mechanosensory neurons, N-terminal huntingtin (AID 1599). To be noted: C. elegans polyQ-huntingtin mechanosensory neurons, stronger effect = higher value.
Test [4] can be described thus: blockers of cytochrome c efflux from mitochondria – biochemical, purified mitochondria (AID 1603).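 Further: mouse liver mitochondria challenged with calcium chloride; signal normalized to the plate average as 100%.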 The following applies: stronger effect = lower value.
The nature of test [5]: polyglutamine aggregate formation blockers (AID 1604). To be noted: polyglutamine-induced protein aggregation inhibition assay; stronger effect = higher value; tested at 2.5 µM.
Test [6] is described as follows: glutamate transport activators, MN-1 cells, MN-1 cell line (AID 1612).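 Further: tested at 1 µM final; 0% = mean of DMSO vehicle wells on each plate; positive means more glutamate uptake than control and negative means less.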 To be noted: MN-1 motor neuron cells, stronger effect = higher value.
The nature of test [7]: GFP-Q80 aggregate reduction, neuronal-like cells, cell-based, NGF-treated PC12, GFPQ80 (AID 1614).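 Further: lower means fewer inclusions and 0 means no inclusions at all.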 The following applies: PC12 NGF-treated GFP-polyQ80 inclusion reduction.
Test [8] in a line: 75Q-TubH aggregate inhibition, S. cerevisiae, yeast (AID 1616). To be noted: S. cerevisiae 75Q-TubH polyglutamine aggregation suppression; stronger effect = higher value.
A short description of test [9]: P. berghei load reduction in hepatocytes – cell-based, HepG2, luciferase luminescence, HepG2 viability, primary screen (AID 624349).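 Further: 100% = mean of DMSO negative control wells on the same plate.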 The following applies: P. berghei liver stage in HepG2, luciferase luminescence, concentration not given here; parasite load remaining: stronger effect = lower value; viability: measured here: HepG2 viability without parasites.
Test [10] is described as follows: EMT-state selective cytotoxicity in co-culture – imaging, PC-3E GFP, TEM4-18 mCherry, primary screen (AID 1345086;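 active means compounds killing one labelled cell type while sparing the other, by normalised counts and ratio limits, not self-fluorescent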;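 on all read-outs here: cells exposed to compound for 72 h before imaging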;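 on red/green cell ratio (normalised): normalised mesenchymal count divided by normalised epithelial count so high means epithelial killing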). To be noted: PC-3E GFP / TEM4-18 mCherry co-culture, imaging cell counts, at 1 µM; for red/green cell ratio (normalised): actives lie on both sides, counts scaled to control wells, 1 = unselective.
Test [11] can be described thus: viability loss with induced miR-34 in A549 – imaging, A549 dox-inducible miR-34, nuclei and caspase counts, primary screen (AID 1347080;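 active means compounds whose cell count with miR-34 switched on is under 0.7 times the count with it off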). The following applies: A549 miR-34 inducible, Hoechst nuclei count, 48 h.
Test [12] deals with Hepatitis C virus NS3 helicase. As to the kind of experiment: blockers of NS3h binding to ssDNA – biochemical, fluorescence polarization, LOPAC1280 library, primary screen (AID 687035; in the data active means inhibition above about 37%). The following applies: Purified HCV NS3 helicase, Cy5-dT15 ssDNA binding fluorescence polarization; stronger effect = higher value; concentration not given here.
The nature of test [13]: compounds altering Cy5-DNA-NS3h complex signal – biochemical, LOPAC1280, artefact control for HCV NS3 helicase inhibitor project (AID 687037; call rule not given here). To be noted: Cy5-DNA-NS3h complex fluorescence interference counterscreen. On the technique in general: Counterscreens check selectivity or assay interference.
The mark [14] stands for this setting: measured here: epithelial PC-3E GFP cell survival.
Where [15] appears, read: measured here: mesenchymal TEM4-18 mCherry cell survival.
The mark [16] stands for this setting: stronger effect = lower value, cell number ratio, induced over uninduced.
Where [17] appears, read: measured here: relative caspase fold change +Dox/-Dox.
[18] abbreviates: measured here: total cells with miR-34 induction, stronger effect = lower value.
The mark [19] stands for this setting: measured here: total cells without miR-34 induction.

Values joined by “and” are separate entries in the source; they are usually repeats but may differ in a detail not shown here. Identical values can stand only once. For part of these data: Potency and affinity values are given separately. Active and inactive are the calls of the source. Unless noted, no stated cut-off is given here; in the data, active means parasite load remaining mostly below about 12% (no sharp cut-off); inactive means mostly above about 10%.

As for `CNC[C@@H](O)c1ccc(O)c(O)c1`, in test [1], the inhibition was found to be 15.5%. In test [2], this compound came in with a score of 1.46. Also, the rescue above control in test [3] is -0.75. Besides, the cytochrome c release ratio in test [4] stood at 0.7. Further, in test [5], the inhibition of aggregation came to 86.2%. Further, in test [6], the glutamate uptake change is -6.16%. Moreover, the inclusion score in [7] came to 1. Moreover, the aggregation suppression score in [8] was found to be 1.31. In [9], the parasite load remaining was 51.9% (inactive) and 119% (inactive). Besides, the viability in [9] is 72.9% and 92%. The red/green cell ratio (normalised) in [10] was 1.49 (inactive). Besides, the normalised cell number in test [10] (setting [14]) stood at 1.01; in [10] (setting [15]), 1.5. The fold change in test [11] (setting [16]) was 0.901 (inactive); in test [11] (setting [17]), 3.62. Moreover, the cell count was determined as 11500 in [11] (setting [18]) and 12800 in test [11] (setting [19]).
For the compound `C[C@H]1O[C@@H](O[C@H]2[C@@H](O)C[C@H](O[C@H]3[C@@H](O)C[C@H](O[C@H]4CC[C@]5(C)C6C[C@@H](O)[C@]7(C)[C@@H](C8=CC(=O)OC8)CC[C@]7(O)C6CC[C@@H]5C4)O[C@@H]3C)O[C@@H]2C)C[C@H](O)[C@@H]1O` (some centres undefined), in test [1], the inhibition stood at 80%. Besides, the score in test [2] is 1.17. The compound further displayed a rescue above control in test [3] of 0. In addition, the cytochrome c release ratio in test [4] was determined as 0.9. The inhibition of aggregation in test [5] amounted to 88.9%. Moreover, the glutamate uptake change in test [6] was -3.95%. This compound gave an inclusion score in test [7] of 1.5. This compound also came in with an aggregation suppression score in test [8] of 1.34. Further, in test [9], the parasite load remaining was 1.4% (inactive) and 1.3% (inactive). For the same compound, the viability in test [9] is 36.1% and 54.9%. Besides, in test [10], the red/green cell ratio (normalised) was 0.68 (inactive). The normalised cell number in test [10] (setting [14]) was 1.14; in test [10] (setting [15]), 0.77. The values for the fold change in [11] (setting [16]) and in test [11] (setting [17]) were 0.434 (active) and 2.23, respectively. For the same compound, the values for the cell count in test [11] (setting [18]) and in test [11] (setting [19]) were 193 and 445, respectively.
For the compound `C[C@H](CCC(=O)O)[C@H]1CCC2C3C(CC[C@@]21C)[C@@]1(C)CC[C@@H](O)C[C@H]1C[C@H]3O` (some centres undefined), in test [1], the inhibition was found to be 13.5%. This compound gave a score in test [2] of -0.55. Also, in test [3], the rescue above control is -0.69. For the same compound, the cytochrome c release ratio in test [4] came to 0.92. For the same compound, the inhibition of aggregation in test [5] was found to be 21.1%. Moreover, the glutamate uptake change in test [6] was -19.3%. In addition, in test [8], the aggregation suppression score is 0.165. Also, the parasite load remaining in test [9] is 96.5% (inactive) and 33.9% (inactive). Further, the viability in test [9] is 70.7% and 87%. In addition, the red/green cell ratio (normalised) in test [10] was 1.27 (inactive). The normalised cell number in [10] (setting [14]) was determined as 0.99; in test [10] (setting [15]), 1.25. Moreover, the fold change in test [11] (setting [16]) is 0.893 (inactive); in [11] (setting [17]) it was 3.03. For the same compound, the cell count was determined as 10800 in [11] (setting [18]) and 12100 in test [11] (setting [19]).
For the compound `NC(N)=N/N=C\c1c(Cl)cccc1Cl`, the inhibition in test [1] is -8.15%; in test [12], 0% (inactive). For the same compound, in [2], the score stood at 1.22. Also, the rescue above control in test [3] was -12.2. Moreover, the cytochrome c release ratio in test [4] is 1.41. In test [5], this compound displayed an inhibition of aggregation of 61%. Further, the glutamate uptake change in test [6] was determined as 33.9%. In addition, the inclusion score in test [7] is 2. The aggregation suppression score in [8] turned out to be 0.91. In [9], the parasite load remaining is 56% (inactive) and 40.7% (inactive). Besides, the viability in [9] is 69.3% and 86.4%. Besides, in [13], the fluorescence ratio (interference) is 1 (inactive). Further, the red/green cell ratio (normalised) in test [10] was 1.13 (inactive). In addition, the normalised cell number stood at 1.05 in [10] (setting [14]) and 1.18 in test [10] (setting [15]). Besides, the fold change in [11] (setting [16]) was 0.816 (inactive); in [11] (setting [17]), 0.826. The cell count in test [11] (setting [18]) stood at 8780; in test [11] (setting [19]), 10800.
